Results published in PubChem BioAssay AID624330 (Southern Research Specialized Biocontainment Screening …, 2012).
Hit rate of the full screen: of about 340,000 compounds, about 2,100 (0.62%) were called active.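 Rule for the calls: active = first-screen hits whose inhibition reached a set limit at any dose in the follow-up dose series; inconclusive = inhibition above the set first-screen limit but never retested; inactive = the rest.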 Not all results are given here. Results with a measured potency or affinity are listed apart.

target: Rac GTPase-activating protein 1 (Homo sapiens) (UniProt Q9H0H5); assay: blockers of MgcRacGAP-driven Rac1 GTP hydrolysis – biochemical, ADP Hunter fluorescence, primary and confirmatory, confirmation (AID 624330); conditions: MgcRacGAP-stimulated Rac1 GTP hydrolysis, at 30 µM, hits give high values, GST-tagged Rac1 F28L mutant substrate;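 note: fluorescence reports GDP produced by GAP-driven GTP hydrolysis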
Sequence (Q9H0H5 whole entry, looked up): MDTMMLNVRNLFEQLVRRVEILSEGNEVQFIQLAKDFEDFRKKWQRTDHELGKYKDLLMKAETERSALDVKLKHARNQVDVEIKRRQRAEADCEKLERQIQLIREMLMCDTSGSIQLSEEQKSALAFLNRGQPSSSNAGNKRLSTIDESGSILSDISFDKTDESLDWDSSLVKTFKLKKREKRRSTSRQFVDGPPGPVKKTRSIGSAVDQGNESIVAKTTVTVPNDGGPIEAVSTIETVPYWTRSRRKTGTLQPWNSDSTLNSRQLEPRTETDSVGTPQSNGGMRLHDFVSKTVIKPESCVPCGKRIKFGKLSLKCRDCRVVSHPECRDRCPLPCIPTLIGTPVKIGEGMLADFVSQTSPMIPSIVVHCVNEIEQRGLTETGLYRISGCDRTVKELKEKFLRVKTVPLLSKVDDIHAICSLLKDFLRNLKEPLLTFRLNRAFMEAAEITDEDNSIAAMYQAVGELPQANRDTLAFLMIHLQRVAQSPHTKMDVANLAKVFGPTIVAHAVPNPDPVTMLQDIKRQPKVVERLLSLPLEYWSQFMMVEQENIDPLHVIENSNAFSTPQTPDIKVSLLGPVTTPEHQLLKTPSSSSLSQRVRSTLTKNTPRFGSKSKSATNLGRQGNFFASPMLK

inhibition, inactive:
COC(=O)c1nnc(-c2ccccc2)nc1OC 4.64%, CCN(CC(=O)Nc1ccccc1C(F)(F)F)C(=O)c1cc(-c2cccs2)nn1-c1ccccc1 1.06%, CCC(=O)OCc1cc(=O)oc2ccc3ccccc3c12 9.78%, O=C(c1cncc(Br)c1)N1CCN(S(=O)(=O)c2ccc3ccccc3c2)CC1 2.91%, Nc1nccnc1C(=O)OCC(=O)NC1CCCc2ccccc21 (centres undefined) 2.06%, CCN1CCN(c2sc(S(=O)(=O)CC)nc2S(=O)(=O)c2ccc(Cl)cc2)CC1 13.7%, Cc1ccc(C2=N/C(=C\c3cccs3)C(=O)N2Nc2ccccc2)cc1 4.5%, COc1ccc(OCC(O)Cn2ccnc2C)cc1 (centres undefined) -5.32%, Cc1nccn1CCOc1ccc(Cl)cc1 19.6%, O=C(Nc1nc2ccccc2[nH]1)c1cccs1 5.07%, C/C(=N\Nc1nc2ccccc2s1)c1cccs1 15.9%, C/C(=N\Nc1nc2ccccc2[nH]1)c1ccc([N+](=O)[O-])cc1 9.3%, C/C(=N\Nc1nc2ccccc2[nH]1)c1ccc2c(c1)OCO2 29.4%, C/C(=N\Nc1nc2ccccc2[nH]1)c1ccc2c(c1)OCCO2 14.6%, C/C(=N\Nc1nc2ccccc2[nH]1)c1ccccn1 16.1%, COc1ccc(CN2C(=O)c3cccnc3C2=O)cc1S(=O)(=O)N1CCCCC1 5.59%, CCN1CCN(c2ccc(NC(=O)c3ccccc3F)cc2Cl)CC1 10.3%, O=C(CSc1nc(=O)n2ccccc2n1)N1CCC(Cc2ccccc2)CC1 2.37%, CC(C)Nc1nc(NC2CCCC2)nc(N2CCOCC2)n1 -6.17%, Cc1cccc(NS(=O)(=O)c2cccc(C(=O)N3CCCCCCC3)c2)c1 7.59%, CCOC(=O)C1=C(C)NC(C)=C(C(=O)OCC)C1C(=O)O -2.63%, Oc1ccc(/C=C/c2ccnc3ccccc23)cc1 20.5%, CN(C)c1ccc(/C=C/c2ccc3ccccc3n2)cc1 10.9%, C(=C\c1ccc2ccccc2n1)/c1ccccc1 -0.19%, O=c1[nH]c2ccccc2nc1/C=C/c1ccc(F)cc1 2.77%, O=C(Nc1cccc(S(=O)(=O)NC2=NCCCCC2)c1)c1cc(-c2ccc(Cl)cc2)nc2ccccc12 9.39%, Cc1ccc(-c2nnc(SCC(=O)Nc3nc4c(s3)CCCC4)n2C)cc1 10.7%, COc1ccc(O)c(/C=N/NC(=O)CCC(=O)Nc2cccc(C)c2)c1 6.29%, COc1ccc(O)c(/C=N/NC(=O)CCC(=O)Nc2ccc(C)cc2)c1 5.47%, Cc1ccc(NC(=O)CCC(=O)N/N=C/c2ccccc2O)cc1 -6.53%, Cc1cccc(NC(=O)CCC(=O)N/N=C/c2cc([N+](=O)[O-])ccc2O)c1 5.13%, COc1ccc(N2CCN(C(=O)COC(=O)Cc3ccc(F)cc3)CC2)cc1 17.9%, C[C@@H]1CN([C@H](C)CO)C(=O)CCCn2nncc2CO[C@H]1CN(C)Cc1ccc(O)cc1 7.18%, Cn1c(SCC(=O)N2CCOCC2)nnc1-c1ccco1 -0.83%, O=C(c1cc(-c2ccco2)on1)N1CCOCC1 2.62%, Cc1cccc(N2C(=O)C(O)=C(C(=O)c3cccs3)C2c2ccc(F)cc2)n1 (centres undefined) 11.6%, O=C(CC(=O)c1ccccc1)Nc1cc(C(F)(F)F)ccc1Cl -0.8%, CC1CCN(CC(=O)Nc2cc(C(F)(F)F)ccc2Cl)CC1 6.71%, COc1ccc(OC)c(NC(=O)CC2(CC(=O)O)CCCC2)c1 5.41%, O=C(Nc1cccc(-n2cnnn2)c1)c1cc2ccccc2o1 0.98%, CC(=O)Nc1ccc(-c2csc(NCc3ccccc3)n2)cc1 8.92%, CC(=O)Nc1cccc(-c2csc(NCc3ccco3)n2)c1 15.4%, N/C(=N\OC(=O)c1ccco1)c1cccc([N+](=O)[O-])c1 6.07%, CCn1cc(Cl)c(C(=O)Nc2nccs2)n1 1.45%, C=C(C)CSc1nnc(-c2ccc(OC)cc2)n1N 5.76%, O=C(O)c1ccc(C=NNC(=O)c2ccccc2NS(=O)(=O)c2cccs2)cc1 7.04%, CC(C)(C)c1cc(C(=O)N/N=C/c2ccc(F)cc2)n(-c2ccccc2)n1 6.73%, O=C(NN=Cc1ccc(F)cc1)c1ccccc1NS(=O)(=O)c1cccs1 5.29%, O=C(N/N=C/c1ccc(C(F)(F)F)cc1)c1ccc(O)cc1 8.28%, CC(C)(C)c1cc(C(=O)N/N=C/c2ccccc2O)n(-c2ccccc2)n1 2.15%, O=C(N/N=C/c1cccc(C(F)(F)F)c1)c1ccc(O)cc1 6.36%, O=C(Nc1ccccc1C(=O)N/N=C/c1ccco1)c1ccccc1 7.26%, O=C(Nc1ccccc1C(=O)N/N=C/c1ccncc1)c1ccccc1 9.96%, O=C(CSc1nnc(C2CC2)n1-c1ccccc1)NC1CCS(=O)(=O)C1 (centres undefined) -2.5%, CCOC(=O)c1cc(C)nn1-c1nc(Cl)cc(OC)n1 5.27%, COC(=O)c1ccccc1NC(=O)Oc1ccc(C(C)C)cc1 8.33%, Cc1ccc(NS(=O)(=O)c2ccc(-n3cccn3)cc2)nc1 4.91%, COc1ccc(S(=O)(=O)N2CCCCC2)cc1NC(=O)C1CSC2(C)CCC(=O)N12 (centres undefined) 5.04%, CC(C)(C)C(=O)NC(=S)NNC(=O)C(c1ccccc1)c1ccccc1 6.5%, O=C(O)CC/C(=N/NC(=O)CNC(=O)c1ccc2c(c1)OCCO2)c1ccccc1 3.51%, CCOC(=O)C(=O)Nc1cccc(C(=O)OCC)c1 -6.93%, COc1ccc(/C=N/NC(=O)Nc2cccc3nsnc23)cc1 -1.96%, COc1ccc(/C=N/NC(=O)Nc2cccc3nsnc23)cc1OC 6.64%, COc1cc(C=NNC(=O)c2ccccc2NS(=O)(=O)c2cccs2)cc(OC)c1O 9.93%, O=C(NN=Cc1cc(Br)c(O)c(Br)c1)c1ccccc1NS(=O)(=O)c1cccs1 15.4%, CC(NC(=O)c1ccccc1)C(=O)N/N=C/c1ccc(O)cc1 (centres undefined) 27%, O=C(NN=Cc1c(F)cccc1F)c1ccccc1NS(=O)(=O)c1cccs1 3.9%, COc1ccc(C=NNC(=O)c2ccccc2NS(=O)(=O)c2cccs2)cc1O 12.1%, COc1ccccc1/C=N/NC(=O)C(NC(=O)c1ccccc1)=C(C)C 4.44%
